Entries with a potency or affinity are not part of this list. Activity calls are given as the source filed them.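 The calls were made as follows: active = combined score above 51, weighing potency under 20 µM and fitted curve span over 20%; inactive = the rest.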
Molecular target: Broad substrate specificity ATP-binding cassette transporter ABCG2 (Homo sapiens) (UniProt Q9UNQ0)
Experiment: blockers of JC-1 export by ABCG2 – Ig-MXP3 cells, flow cytometry, dose response (AID 1690)
Conditions: JC-1 efflux; series mostly up to 33.3 µM; inhibition: at the top concentration

Broad substrate specificity ATP-binding cassette transporter ABCG2 (Homo sapiens), sequence (Q9UNQ0 whole entry, looked up): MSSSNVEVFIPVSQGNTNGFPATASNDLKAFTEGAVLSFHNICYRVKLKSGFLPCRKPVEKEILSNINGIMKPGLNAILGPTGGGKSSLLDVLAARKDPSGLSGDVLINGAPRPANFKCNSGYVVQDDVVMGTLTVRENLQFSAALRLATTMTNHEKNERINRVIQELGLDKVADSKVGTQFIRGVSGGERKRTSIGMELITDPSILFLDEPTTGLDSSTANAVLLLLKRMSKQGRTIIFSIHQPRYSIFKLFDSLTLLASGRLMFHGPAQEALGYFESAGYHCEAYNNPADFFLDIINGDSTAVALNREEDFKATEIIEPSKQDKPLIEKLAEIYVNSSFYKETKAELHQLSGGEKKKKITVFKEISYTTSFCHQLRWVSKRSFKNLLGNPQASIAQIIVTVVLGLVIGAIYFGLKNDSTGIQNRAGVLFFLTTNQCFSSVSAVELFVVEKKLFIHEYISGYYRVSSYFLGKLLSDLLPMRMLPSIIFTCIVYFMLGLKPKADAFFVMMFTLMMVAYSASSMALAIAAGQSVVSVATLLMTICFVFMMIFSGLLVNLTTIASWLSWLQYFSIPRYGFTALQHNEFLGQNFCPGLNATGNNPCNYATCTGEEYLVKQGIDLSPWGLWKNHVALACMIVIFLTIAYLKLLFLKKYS

inhibition, inactive:
CCCCn1c(O)c(N=Nc2ccccn2)c2ccccc21 85.4% [at 66.6 µM]
COc1ccc(CCNC(=O)COC(=O)/C=C/c2ccc(OC)c(OC)c2)cc1 51.7%
COc1ccccc1Nc1nc2nonc2nc1N1CCCCC1C (stereo unspecified) 9.37% [at 66.6 µM]
CCN(CC)C1=CC2=CC(=C(C#N)C#N)CCC2CC1 (stereo unspecified) 100% [at 66.6 µM]
CCN1/C(=C\C=C\c2oc3ccc4ccccc4c3[n+]2CC)Oc2ccc3ccccc3c21 46.5% [at 66.6 µM]
CC(=O)Nc1ccc(Nc2ccc(S(=O)(=O)C(F)(F)F)cc2[N+](=O)[O-])cc1 42.1%
Cc1nc2cc(-c3cccc(F)c3)nn2c(N2CCN(C(=O)c3ccco3)CC2)c1C 74.5%
CCOC(=O)c1sc2cc([N+](=O)[O-])cc(SCC(C)C)c2c1N -5.78% [at 66.6 µM]
CNc1nc2cc([N+](=O)[O-])c([N+](=O)[O-])cc2nc1NC 80.2% [at 11.1 µM]
N#CC(C#N)=C1C=C2C=C(N3CCOCC3)CCC2CC1 (stereo unspecified) 57.5%
COC(=O)c1cc(NC(=O)c2ccccc2)c(=O)oc1/C=C/Nc1ccc(Oc2ccccc2)cc1 -230% [at 66.6 µM]
N#CC(C#N)=C1C=C2C=C(N3CCCCCC3)CCC2CC1 (stereo unspecified) 100%
CN1CCN(C2=CC3=CC(=C(C#N)C#N)CCC3CC2)CC1 (stereo unspecified) 30.5%
CCCCN1/C(=C/c2ccc3ccccc3[n+]2CC)Sc2ccccc21 100% [at 66.6 µM]
COc1ccc(/C=N/NC(=O)c2cccnc2)cc1CN1CCN(c2ccc(F)cc2)CC1 60%
CN(C)c1ccc(/C=C2\SC(=S)N(Nc3ncc(C(F)(F)F)cc3Cl)C2=O)cc1 58.1%
